# Measurements as given in PubChem BioAssay (NCATS).
# Inconclusive results are not listed. This is one part of the list. Entries that show only a call come without a potency. The source made the active and inactive calls. Unless noted, calls follow the shape of the dose curve; as a rule, active = well fitted curve in the direction sought with a large enough effect; inconclusive = small, poorly fitted or top-dose-only effect, or another doubt; inactive = no such curve, though single readings can be large; an effect the other way counts as inactive or inconclusive.
# Columns and labels:
# [1] = target: Mitogen-activated protein kinase 10 (Mus musculus) (UniProt Q61831); assay: JNK3 AlphaScreen Assay (AID 530; active = well fitted curve in either direction with a large enough effect, not every such curve was filed as active;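 also: kinase came from lysate of stimulated human HepG2 cells; signal reports phosphorylation of biotinylated GST-cJun 1-79 at Ser73 with 10 µM ATP; series mostly up to about 57 µM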)
# Outline: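 Pre-activated (IL-1β/TNFα) JNK3 in HepG2 lysates phosphorylates biotin-GST-cJun(1-79), 10 uM ATP; anti-phospho-cJun(Ser73) AlphaScreen read at room temperature, pH 7.6 Tris buffer. Compounds pre-incubated 15 min as titrations.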
# [2] = target: Cytochrome P450 3A4 (Homo sapiens) (UniProt P08684); assay: qHTS Assay for Inhibitors and Substrates of Cytochrome P450 3A4 (AID 884); also: potency is read from the fitted curve at half-maximal effect; nearly all actives have a fitted effect of over 50% in size
# Outline: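 20 nM human CYP3A4 with 25 uM Luciferin-PPXE (at KM) in 200 mM KPO4, preincubated 10 min with compound; NADPH regeneration started a 60 min RT reaction. Luciferin detected by luminescence, normalized to 57 uM ketoconazole as full inhibition.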
# [3] = target: Cytochrome P450 3A4 (Homo sapiens) (UniProt P08684); assay: qHTS Assay for Activators of Cytochrome P450 3A4 (AID 885); also: nearly all actives have a fitted effect of over 65% in size
# Outline: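 Steps: enzyme/substrate mix dispensed; compound added, 10 min RT; NADPH regeneration solution added, 60 min RT; luciferin detection buffer stops reaction; 20 min later luminescence measured.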
# [4] = target: DNA dC->dU-editing enzyme APOBEC-3G (Homo sapiens) (UniProt Q9HC16); assay: qHTS for inhibitors of Vif-A3G interactions: Validation (AID 588379)
# Outline: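 HeLa cells stably expressing Vif and A3G-eYFP, 700 cells/well, incubated overnight at 37 deg C, then exposed to compound overnight at 37 deg C. Inhibition of Vif-mediated degradation read as increased yellow fluorescence (Ex 488/Em 500-530) by laser-scanning cytometry.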
# [5] = target: Lethal(3)malignant brain tumor-like protein 1 (Homo sapiens) (UniProt Q9Y468); assay: qHTS Assay for the Inhibitors of L3MBTL1: Hit Validation (AID 540279); details: L3MBTL1 methyl-lysine binding inhibition, biochemical qHTS; also: potency is read from the fitted curve at half-maximal effect; nearly all actives have a fitted effect of over 70% in size
# Excerpt: (§1) The histone code is comprised of many post-translational modifications that occur mainly in histone tail peptides. The identity and location of these marks are read by a variety of histone binding proteins that are emerging as important regulators of cellular differentiation and development and are increasingly being implicated in numerous disease states. Small molecule probes that disrupt the interaction between histone binding proteins and chromatin would enable a systematic chemical biology study of proteins that read the histone code and could potentially reveal new targets for drug discovery. However, no such small molecules are known. This dearth of quality molecular probes can largely be attributed to the novelty of the target class and the lack of screening assays. This proposal details the development of the first high-throughput screening assay for the discovery of inhibitors of methyl-lysine binding proteins and how it can be used to initiate a full-scale discovery effort for antagonists of histone binding proteins. Specifically, this work focuses on an AlphaScreen(tm)-based HTS assay for Malignant Brain Tumor (MBT) domain-containing proteins, which bind to the lower methylation states of lysine residues present in histone tail peptides.
# To each well, 2 uL of L3MBTL1 protein (final 50 nM) and 1 uL biotinylated histone peptide monomethylated at Lys9 [b-AHA-H3(1-15)K9me1] (final 75 nM) was added using a nanoliter dispenser. Formation of a protein-peptide complex proceeded at room temperature for 30 min. A Kalypsys pin-tool was employed to transfer 23 nL of library compound solution in DMSO to each well. Cefsulodin, found in a pilot screen of the LOPAC library to be a weak inhibitor of L3MBTL1 binding, was used as an intraplate control with a 16-point titration in duplicate. Following a 30 min incubation of the protein-peptide complex with compounds at room temperature, a mixture of 40 ug/mL each streptavidin-coated donor and nickel chelate acceptor AlphaScreen beads (final 10 ug/mL) was added in a 1 uL dispense for a final volume of 4 uL. Plates were incubated, protected from the light for 30 min at room temperature. Microplates were then be read on an EnVision multilabel plate reader using the 1,536 plate HTS AlphaScreen aperture (excitation time 80 ms, measurement time 240 ms).
# [6] = qHTS Assay for the Inhibitors of L3MBTL1: Hit Validationin AlphaScreen Counterscreen (AID 602224)
# Excerpt: as §1
# Although AlphaScreen has significant advantages with its utility in a variety of epigenetic target assays, the primary screening data (linked to this assay) should be used with caution due to the prevalence of screening artifacts. An AlphaScreen counterscreen was developed and ran against any putative actives to eliminate non-specific artifacts. […] Compounds that were active in the primary screen were run in this this counterscreen. Compounds that are active in this screen are compounds that are artifacts in the primary screen.
# NIH Chemical Genomics Center [NCGC]
# NIH Molecular Libraries Probe Centers Network [MLPCN]
# Assay Submitter (PI): William Janzen, University of Carolina, Chapel Hill
# Biotinylated hexahistidine (b-His6) (PerkinElmer, Waltham, MA) will be added to 1,536-well plates in a 3 uL dispense. Compounds will be added in a 23 nL pin-transfer step, and plates will be incubated at room temperature for 15 min. Streptavidin-coated donor and nickel chelate acceptor AlphaScreen beads will be added (1 uL) for final concentrations of 10 ug/mL each bead and 1 nM b-His6, and plates read as described above (qHTS assay) after a 30 min incubation at room temperature in the dark
# Sequence of DNA dC->dU-editing enzyme APOBEC-3G (Homo sapiens) (Q9HC16 whole entry, looked up): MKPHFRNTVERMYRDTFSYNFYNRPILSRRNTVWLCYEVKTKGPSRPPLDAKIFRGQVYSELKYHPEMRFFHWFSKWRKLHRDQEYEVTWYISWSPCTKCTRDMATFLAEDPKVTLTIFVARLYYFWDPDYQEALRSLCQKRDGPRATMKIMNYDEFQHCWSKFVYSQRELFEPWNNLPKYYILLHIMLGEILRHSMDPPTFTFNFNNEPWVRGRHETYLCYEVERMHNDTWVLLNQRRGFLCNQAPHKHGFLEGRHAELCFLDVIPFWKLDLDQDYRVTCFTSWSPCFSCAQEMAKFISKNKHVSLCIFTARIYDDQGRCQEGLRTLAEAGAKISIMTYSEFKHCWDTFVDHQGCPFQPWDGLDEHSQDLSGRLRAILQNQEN
# Sequence of Cytochrome P450 3A4 (Homo sapiens) (P08684 whole entry, looked up): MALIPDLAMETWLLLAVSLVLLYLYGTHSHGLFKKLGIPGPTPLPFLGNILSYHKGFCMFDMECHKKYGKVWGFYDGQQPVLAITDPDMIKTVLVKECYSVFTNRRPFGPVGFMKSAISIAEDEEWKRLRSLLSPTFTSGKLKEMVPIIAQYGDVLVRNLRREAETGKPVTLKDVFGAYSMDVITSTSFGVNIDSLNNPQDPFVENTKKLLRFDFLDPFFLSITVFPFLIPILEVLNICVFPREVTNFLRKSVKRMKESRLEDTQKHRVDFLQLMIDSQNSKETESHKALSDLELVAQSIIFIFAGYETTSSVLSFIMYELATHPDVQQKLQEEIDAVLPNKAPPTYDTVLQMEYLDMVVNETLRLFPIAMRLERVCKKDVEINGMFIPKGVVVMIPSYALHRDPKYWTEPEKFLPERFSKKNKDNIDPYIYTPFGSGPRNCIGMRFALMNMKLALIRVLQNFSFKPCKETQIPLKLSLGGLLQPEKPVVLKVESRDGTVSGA
# Sequence of Lethal(3)malignant brain tumor-like protein 1 (Homo sapiens) (Q9Y468 whole entry, looked up): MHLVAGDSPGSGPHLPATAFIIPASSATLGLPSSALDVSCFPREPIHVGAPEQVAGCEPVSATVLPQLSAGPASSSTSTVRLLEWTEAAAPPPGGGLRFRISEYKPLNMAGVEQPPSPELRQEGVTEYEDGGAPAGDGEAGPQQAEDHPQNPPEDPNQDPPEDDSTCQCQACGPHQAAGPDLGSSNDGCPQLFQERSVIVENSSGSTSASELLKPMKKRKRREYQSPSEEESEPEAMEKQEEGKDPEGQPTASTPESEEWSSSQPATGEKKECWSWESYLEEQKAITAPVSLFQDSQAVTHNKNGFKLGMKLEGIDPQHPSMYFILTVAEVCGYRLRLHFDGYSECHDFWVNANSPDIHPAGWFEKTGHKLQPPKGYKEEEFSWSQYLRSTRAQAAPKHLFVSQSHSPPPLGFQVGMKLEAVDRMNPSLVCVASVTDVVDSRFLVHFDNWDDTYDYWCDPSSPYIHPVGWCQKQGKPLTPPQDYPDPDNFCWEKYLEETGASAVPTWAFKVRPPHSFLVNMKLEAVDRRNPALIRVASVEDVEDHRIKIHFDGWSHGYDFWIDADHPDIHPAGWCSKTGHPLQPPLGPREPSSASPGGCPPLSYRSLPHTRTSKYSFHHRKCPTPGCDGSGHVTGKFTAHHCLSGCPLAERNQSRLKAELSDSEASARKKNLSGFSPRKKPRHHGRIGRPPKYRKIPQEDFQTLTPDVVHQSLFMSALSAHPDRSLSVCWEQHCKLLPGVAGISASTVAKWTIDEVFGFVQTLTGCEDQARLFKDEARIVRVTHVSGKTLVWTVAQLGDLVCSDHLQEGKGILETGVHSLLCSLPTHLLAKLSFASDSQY
smiles,measurement,setting,value
CCCCCCN(C(=O)CCCCCN1C(=O)NC(c2ccc(-c3ccccc3)cc2)C(C(=O)OCc2ccccc2)=C1C)C(C(=O)NCCCC)c1ccc(O)cc1 (stereo not given),outcome,[1],inactive
same,Potency,[2],10 µM (active)
same,Potency,[3],inactive
COC(=O)C1(C)C=CC2(CCCCC2)N1C(=O)c1ccccc1 (stereo not given),outcome,[1],inactive
same,Potency,[3],inactive
CCCCCCN(C(=O)CCCCCN1C(=O)NC(c2ccc(-c3ccccc3)cc2)C(C(=O)OCc2ccccc2)=C1C)C(C(=O)NCCCC)c1cccc(C(=O)OC)c1 (stereo not given),outcome,[1],inactive
same,Potency,[3],inactive
COC(=O)CNC(=O)C1(C)C=CC2(CCCCC2)N1C(=O)OC (stereo not given),outcome,[1],inactive
same,Potency,[3],inactive
COc1ccc(-c2coc3cc(OC4OC(CO)C(O)C(O)C4O)cc(O)c3c2=O)cc1 (stereo not given),Potency,[4],inactive
COCCNC(=O)C1(CC(C)C)C=CCN1C(=O)c1ccccc1 (stereo not given),outcome,[1],inactive
same,Potency,[3],inactive
COC(=O)CCCCCN1C(=O)NC(c2ccccc2)C(C(=O)OCc2ccccc2)=C1C (stereo not given),outcome,[1],inactive
same,Potency,[3],inactive
CNC(=O)[C@@]1(C)C=C[C@@H](Cc2ccccc2)N1C(=O)OC,outcome,[1],inactive
same,Potency,[3],inactive
COC(=O)c1ccc(C(NC(=O)OCc2ccccc2)/C(C)=C/[C@@H](C)C(=O)NCCc2c[nH]c3ccc(OC)cc23)cc1 (stereo not given in full),outcome,[1],inactive
same,Potency,[3],inactive
CC1=CC(=O)C2=C(C)CCC3C(C)C(=O)OC3C12 (stereo not given),Potency,[4],inactive
Cc1cc(=O)cc2oc3cc(N)c(-c4c(C)cc(O)cc4O)c(C)c3nc1-2,Potency,[4],inactive
COCCNC(=O)C1(CC(C)C)C=CCN1C(=O)OC (stereo not given),outcome,[1],inactive
same,Potency,[3],inactive
COC(=O)C1(C)C=CC2(CCCCC2)N1C(C)=O (stereo not given),outcome,[1],inactive
same,Potency,[3],inactive
Oc1ccc(N=Nc2nccs2)c(O)c1,Potency,[5],16.8 µM (active)
same,outcome,[6],inactive
COC(=O)CNC(=O)C1(CC(C)C)C=CCN1C(=O)c1ccccc1 (stereo not given),outcome,[1],inactive
same,Potency,[3],inactive
COCCNC(=O)[C@@]1(Cc2ccccc2)C=C[C@@H](C)N1C(C)=O,outcome,[1],inactive
same,Potency,[3],inactive
CC(C)NC(=O)[C@H]1C[C@@H]1[C@H](NC(=O)OCc1ccccc1)c1ccccc1,outcome,[1],inactive
same,Potency,[3],inactive
CCN(C(=O)Cc1nc(N)n[nH]1)C1(C(=O)Nc2ccccc2)CCCCC1,Potency,[5],26.7 µM (active)
CCCCCCN(C(=O)CCCCCN1C(=O)NC(c2ccc(-c3ccccc3)cc2)C(C(=O)OCc2ccccc2)=C1C)C(C(=O)NCCCC)c1ccccc1 (stereo not given),outcome,[1],inactive
same,Potency,[3],inactive
